ELG1 genotoxic: induces genotoxicity in HEK293T cells with luciferase-tagged ELG1; HEK293T ELG1-luciferase reporter, luminescence, 16 h; Potency, µM (highest dose often 46 µM), without a hit: at the top dose activity change, positive = activation, hits mostly activators; actives 1.3% (n = 330,000); AID 504466; note: % of control where 0% means no effect; nearly all actives have a fitted effect of over 60% in size
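Reporter readout depends on ELG1 protein level, which increases with genetic stress. After 16 hr compound exposure at 37 °C, luciferase activity was quantified using ONE-Glo.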
Rab9 prom act: activators of Rab9 promoter. actives 2.8% (n = 320,000). Potency, µM (titrated, usually from 9.22 µM), for the others: top-dose activation, negative = inhibition, actives largely listed as activators. Huh7 Rab9 promoter-luciferase reporter, luminescence, 24 h. AID 485297; note: % of control where 0% means no effect; nearly all actives have a fitted effect of over 60% in size
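Quantitative HTS format; Huh7 Rab9-luciferase reporter cells (1500/well) receive compound 2 h post-plating, incubate 24 h at 37 °C, then get luciferase reagent for 10 min before luminescence reading.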
NPC1 promoter act: activators of NPC1 promoter. Huh7 NPC1 promoter luciferase reporter, 24 h. Potency, µM (doses to about 9.22 µM), for inactives: top-dose activation, actives largely listed as activators. actives 2.4% (n = 320,000). AID 485313; note: % of control where 0% means no effect; nearly all actives have a fitted effect of over 60% in size
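Luciferase expression driven by the NPC1 promoter was measured in stably transfected Huh7 cells after a 24 h compound incubation, using a luciferase reagent and a luminescence read.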
FLuc modulator: counter-screen for miR-21 project: firefly luciferase inhibitors or activators | actives 6.9% (n = 360,000) | AID 588342 | purified FLuc, Km substrates, luminescence inhibition | P08659 | Potency, µM (series often up to 57.5 µM), without a hit: top-dose activity change, negative = inhibition, usual class: inhibitors;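 note: plate controls were vehicle for no effect and reference inhibitor for full effect; nearly all actives have a fitted effect of over 55% in size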
Target sequence (P08659 whole entry, looked up): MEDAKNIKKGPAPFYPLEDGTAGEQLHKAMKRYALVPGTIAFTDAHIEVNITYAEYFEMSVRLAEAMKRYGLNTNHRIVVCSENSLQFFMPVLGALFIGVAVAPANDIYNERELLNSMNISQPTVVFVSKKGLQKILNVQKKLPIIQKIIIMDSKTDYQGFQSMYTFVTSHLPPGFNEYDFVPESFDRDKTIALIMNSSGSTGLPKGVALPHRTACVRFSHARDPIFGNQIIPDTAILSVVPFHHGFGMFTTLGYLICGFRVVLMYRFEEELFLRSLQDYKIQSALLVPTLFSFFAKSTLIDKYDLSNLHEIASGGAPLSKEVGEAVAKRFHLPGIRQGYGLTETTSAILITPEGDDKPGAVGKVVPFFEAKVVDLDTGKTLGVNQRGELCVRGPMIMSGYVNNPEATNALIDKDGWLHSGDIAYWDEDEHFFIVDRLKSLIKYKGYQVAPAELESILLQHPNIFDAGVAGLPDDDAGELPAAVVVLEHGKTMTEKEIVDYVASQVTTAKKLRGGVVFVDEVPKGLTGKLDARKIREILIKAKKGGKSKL
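Purified P. pyralis luciferase (10nM final) with 10uM D-luciferin and 10uM ATP (Km levels) in 50mM Tris acetate pH 7.5, 10mM Mg acetate, 0.01% Tween-20, 0.05% BSA; qHTS 6-point titration, ~60 µM downward; luminescence read.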
SMN2 splice enh: enhancers of SMN2 splice variant expression; HEK293 SMN2-luciferase splicing reporter, luminescence, 30-36 h; Potency, µM (doses to about 46.1 µM), inactives show at the top dose activity change, positive = activation, usual class: activators; actives 2.8% (n = 210,000); AID 1458; note: % of control where 0% means no effect; nearly all actives have a fitted effect of over 55% in size
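qHTS luciferase splicing reporter: luminescence rises when SMN2 exon 7 is included in transfected HEK293 cells. Compound exposure lasted 30-36 h at 37C, with 4.5 mM final sodium butyrate as control, followed by a ONE-Glo read.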
Luc counter: counter-screen: inhibitors of Kinase-Glo firefly luciferase; Q27757; Kinase-Glo luciferase, ATP luminescence, 8 min; Potency, µM (highest dose often 38.3 µM), without a hit: top-dose activity change, negative = inhibition, usual class: inhibitors; actives 0.28% (n = 200,000); note: % is set by controls: 0 for no effect and ±100 for the full control effect; nearly all actives have a fitted effect of over 60% in size
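Substrate mix (final 50 mM imidazole pH 7.2, 50 mM KCl, 7 mM MgCl2, 10 uM ATP, 0.01% Tween 20, 0.05% BSA) plus pin-tool compound, then Kinase-Glo detection mix; 8 min ambient, luminescence read.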
* = called active by the depositor; ? = inconclusive; / = no result given; [ ] = another dose, or the depositor's remark. Most compounds without a hit are left out; they make up all but 7.3% or so of the library. Calls come from the whole dose curve; as a rule, active = well fitted curve in the direction sought with a large enough effect; inconclusive = small, poorly fitted or top-dose-only effect, or another doubt; inactive = no such curve, though single readings can be large; an effect the other way counts as inactive or inconclusive. Potency is the fitted concentration of half-maximal effect.

SMILES	ELG1 genotoxic	Rab9 prom act	NPC1 promoter act	FLuc modulator	SMN2 splice enh	Luc counter
CS(=O)(=O)N1CCC(n2c(C(F)(F)F)nc3cccnc32)CC1	/	/	/	2.8%	/	/
Nn1nnc2ccccc21	1.3%	1.5%[46.1 µM]	7.8%[46.1 µM]	-18.1%	-6.5%	-1.1%
O=C(NCCCn1ccnc1)c1cc(-c2ccc(Cl)cc2)nc2ccccc12	-12.8%	-5.2%	0.0%	23.9µM*	0.7%	-1.2%
CCOC(=O)c1sc(=NC(=O)C2CC2)n(C)c1C	6.6%	3.3%	-1.0%	2.7%	-2.9%	1.4%
CCc1ccc(N2C(=O)c3sc4nnc(-c5ccccc5)c(=O)n4c3C2=O)cc1	8.3%	-12.8%	-3.2%	19µM*	8.1%	-3.2%
COc1ccc(CNC(=O)Cc2c(C)c3cc4c(C)coc4c(C)c3oc2=O)cc1	/	/	/	-2.6%	6.7%	/
O=C(c1cc(-c2cccs2)nc2ccccc12)N1CCN(CCO)CC1	-4.0%	-6.6%	-0.7%	?	/	/
Cc1ccnc(NC(=O)c2cc3ccccc3o2)c1	?	?	1.26µM*	0.269µM*	/	/
Cc1cc(O)c(C(=O)Nc2cccc(Cl)c2)c(=O)n1C	10.3µM*	2.51µM*	2.24µM*	3.38µM*	/	/
COc1ccc(C(=O)Nc2cccc(C)c2)cc1	?	1.26µM*	1.26µM*	3.38µM*	11.2µM*	?
CCCCCCCCCCCCOCC1CO1 (configuration not stated)	/	/	/	/	-5.5%	/
Cc1c2c(=O)n(-c3nc4ccccc4s3)nc-2cc(O)n1Cc1ccccc1	-0.5%	-15.7%	-4.9%	6.75µM*	/	/
COc1ccc2oc(=O)cc(CN3CCN(c4ccccc4F)CC3)c2c1	/	/	/	-2.5%	2.7%	/
CC(=O)c1sc(NC(=O)c2ccccc2F)nc1C	2.91µM*	0.447µM*	1.41µM*	4.78µM*	3.16µM*	10µM*
O=C(Oc1ccc(/C=N/O)cc1)c1ccccc1	2.5%	?	0.4%	12µM*	10.8%	-12.7%
COc1ccc(NC(=O)c2cn(-c3ccccc3)nc2-c2cc3ccccc3o2)cc1	-6.5%	15.2%	10.1%	8.49µM*	-4.9%	-4.3%
COc1ccc(-c2nn(-c3ccccc3)cc2/C=N/Nc2cccc(C(=O)O)c2)cc1	?	?	?	10.7µM*	25.3%	0.0%
Cc1nc2ccc(NC(=O)c3ccc4ccccc4n3)cc2s1	?	3.55µM*	2.82µM*	6.01µM*	35.5µM*	-15.0%
Cc1ccc2nc(NC(=O)CS(=O)(=O)Cc3ccccc3)sc2c1	10.6%	3.7%	2.1%	1.3%	/	/
CCOc1ccc(C(=O)Oc2c(Sc3ccccc3)c(C)nn2C(C)(C)C)cc1OCC	/	/	/	0.0%	11.2%	/
Cc1c(-c2nsc(NC(=O)c3ccccc3)n2)nnn1-c1ccc(C(F)(F)F)c(Cl)c1	/	/	/	-0.8%	4.4%	/
C/C(=N/NC(=O)c1ccccn1)c1c[nH]c2ccccc12	10.3µM*	3.55µM*	2.24µM*	5.36µM*	/	/
CCC(C)(C)NC(=O)C1CCN(S(=O)(=O)c2c(C)noc2/C=C/c2ccc(C)cc2)CC1	/	/	/	-0.5%	/	/
Cc1ccccc1Nc1nc(N)nc(COC(=O)c2ccc(O)cc2)n1	2.2%	16.3%	-1.8%	-11.4%	15.6%	-3.0%
Cc1cccc(N2CCN(C(=O)c3nn(C)c4c3CSc3ccccc3-4)CC2C)c1 (configuration not stated)	/	/	/	-1.3%	/	/
O=C(/C=C/c1ccc(-c2cccc([N+](=O)[O-])c2)o1)N1CCOCC1	?	3.98µM*	?	?	/	/
COc1cccc(-c2nnc(NC(=O)c3ccco3)s2)c1	16.4µM*	2.24µM*	2.24µM*	7.57µM*	/	/
CCCC(=O)Nc1nc2ccc(OCC)cc2s1	?	2.24µM*	2.82µM*	10.7µM*	22.4µM*	3.9%

Screens as filed in PubChem BioAssay.
